Compound activity as filed in PubChem.
NR3A LBD binder: modulators (binders) of human NR3A ligand-binding domain | NR3A LBD differential scanning fluorimetry, Tm shift; 0% = protein alone, 100% = glycine-bound protein | Tm shift relative to glycine control, % at 25 µM | 340,000 compounds, 2.5% hits | AID 1259313;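 active means melting temperature shift of at least 10% of the positive control shift, at one fixed dose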
AHR activator: human AHR activation; P35869; AID 2796; 320,000 compounds, 2.5% hits; activation, % at 5 µM; AHR-responsive luciferase reporter cells, luminescence; in the data active means activation above about 47%
ADAM10 inh: inhibitors of human ADAM10 | inhibition, % at 7 µM | 370,000 compounds, 0.62% hits | recombinant ADAM10, EDANS/DABCYL FRET peptide cleavage, 3 h;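 active means inhibition above a per-campaign cutoff equal to the mean of compounds falling between control-based bounds plus 3 SD, cut at about 20% in these data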
Target sequence (O14672 214-748 limits assumed): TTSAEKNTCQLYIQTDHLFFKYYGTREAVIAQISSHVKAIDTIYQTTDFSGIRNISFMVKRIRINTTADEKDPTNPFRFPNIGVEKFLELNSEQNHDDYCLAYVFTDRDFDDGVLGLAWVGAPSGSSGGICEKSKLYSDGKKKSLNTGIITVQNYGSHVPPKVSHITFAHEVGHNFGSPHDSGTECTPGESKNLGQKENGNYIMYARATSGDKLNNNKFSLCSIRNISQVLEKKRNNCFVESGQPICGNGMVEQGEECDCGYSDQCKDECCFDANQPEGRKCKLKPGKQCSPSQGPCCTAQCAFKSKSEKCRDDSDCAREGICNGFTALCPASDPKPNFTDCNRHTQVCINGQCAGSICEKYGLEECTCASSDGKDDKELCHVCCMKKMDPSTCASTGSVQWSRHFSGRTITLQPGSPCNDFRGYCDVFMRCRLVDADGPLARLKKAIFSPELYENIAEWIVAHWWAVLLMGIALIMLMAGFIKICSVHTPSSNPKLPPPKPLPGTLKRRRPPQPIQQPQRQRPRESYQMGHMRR
rCAG binder: r(CAG) repeat RNA binding | 370,000 compounds, 1.3% hits | TO-PRO-1 dye displacement fluorescence | inhibition, % at 3 µM;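 active means inhibition above the plate cutoff, the mean of all test compounds on that plate plus 3 SD, cut at about 35% in these data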;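 further: higher means more dye released from RNA so lower well fluorescence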
ADAM17 inh: inhibitors of human ADAM17; P78536; recombinant ADAM17, EDANS/DABCYL FRET peptide cleavage; inhibition, % at 6.95 µM; 370,000 compounds, 0.83% hits; AID 720648;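 active means inhibition above the mean of compounds lying between control limits plus 3 SD, set per campaign, cut at about 8.5% in these data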
proKLK7 act: activates the human kallikrein-7 zymogen; purified proKLK7, EDANS-DABCYL substrate fluorescence; 100% is mature enzyme control, 0% vehicle; activation, % at 7 µM; 370,000 compounds, 0.9% hits; AID 652039;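 active means activation above the mean of all tested compounds plus 3 SD, computed per campaign excluding outliers beyond control limits, cut at about 13% in these data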
Hits are given with their value. Sampled rows, rich in hits. Any-hit rate of the full collection: about 7%.

For O=c1nc(Nc2ccccc2)sc2ccc([N+](=O)[O-])cc12 the results were NR3A LBD binder 20, AHR activator inactive, ADAM10 inh inactive, rCAG binder inactive, ADAM17 inh inactive and proKLK7 act inactive.
Screening O=C(NC(=S)Nc1ccccc1O)c1cncc(Br)c1 returned NR3A LBD binder inactive, AHR activator 54, ADAM10 inh inactive, rCAG binder inactive, ADAM17 inh inactive and proKLK7 act inactive.
Cn1c(SCC(=O)Nc2ccc(F)cc2)nc2c([nH]c3ccccc32)c1=O was read as NR3A LBD binder inactive, AHR activator inactive, ADAM10 inh inactive, rCAG binder inactive, ADAM17 inh inactive and proKLK7 act inactive.
Screening CC(=O)CC[C@H]1CC[C@]2(CCCN(C(=O)C3CCCCC3)C2)O1 returned ADAM10 inh inactive, rCAG binder inactive, ADAM17 inh inactive and proKLK7 act inactive.
Cc1ccc(NC(=O)CSc2ncn(-c3ccccc3)n2)cc1C was read as NR3A LBD binder 22, AHR activator inactive, ADAM10 inh inactive, rCAG binder inactive, ADAM17 inh inactive and proKLK7 act inactive.
`CCN(CC(=O)Nc1ccccc1C(F)(F)F)CC(=O)c1[nH]c(C)c(C(C)=O)c1C` gave ADAM10 inh inactive, rCAG binder inactive, ADAM17 inh inactive and proKLK7 act inactive.
For CSCCC(NS(=O)(=O)c1ccccc1F)C(=O)OCc1ccccc1Cl (stereo not drawn) the results were NR3A LBD binder 20, AHR activator inactive, ADAM10 inh inactive, rCAG binder inactive, ADAM17 inh inactive and proKLK7 act inactive.
`CCN(CC)C(=O)CC[C@@H]1CC[C@]2(CCCN(Cc3cccc4ccccc34)C2)O1` gave ADAM10 inh inactive, rCAG binder inactive, ADAM17 inh inactive and proKLK7 act inactive.
`CCOc1nc(-c2ccc(Cl)cc2)nc2ccccc12` gave NR3A LBD binder inactive, AHR activator 61.6, ADAM10 inh inactive, rCAG binder inactive, ADAM17 inh inactive and proKLK7 act inactive.
O=C(O)CC1S/C(=N/N=C/C=C/c2ccccc2[N+](=O)[O-])NC1=O (stereo not drawn) was read as NR3A LBD binder inactive, AHR activator inactive, ADAM10 inh inactive, rCAG binder inactive, ADAM17 inh inactive and proKLK7 act inactive.
`COc1ccc(Cl)cc1NC(=O)Nc1cc(C)on1` gave NR3A LBD binder inactive, AHR activator 55, ADAM10 inh inactive, rCAG binder inactive, ADAM17 inh inactive and proKLK7 act inactive.
For Cc1[nH]c(=S)[nH]c(=O)c1CCC1OCCO1 the results were NR3A LBD binder 13.5, AHR activator inactive, ADAM10 inh inactive, rCAG binder inactive, ADAM17 inh inactive and proKLK7 act inactive.
For CCNC(=O)C1CCCN(C(=O)c2cccc(Cl)c2)CC1 (stereo not drawn) the results were ADAM10 inh inactive, rCAG binder inactive, ADAM17 inh inactive and proKLK7 act inactive.
`CC(C)N1CCc2c(sc(NC(=O)c3cc4cc([N+](=O)[O-])ccc4s3)c2C(N)=O)C1` gave NR3A LBD binder 10.3, ADAM10 inh inactive, rCAG binder inactive, ADAM17 inh inactive and proKLK7 act inactive.
Screening COc1ccc(S(=O)(=O)N(CCN2CCOCC2)Cc2cc(OC)ccc2OC)cc1 returned NR3A LBD binder 16, AHR activator inactive, ADAM10 inh inactive, rCAG binder inactive, ADAM17 inh inactive and proKLK7 act inactive.
Screening C=CCn1nnnc1SCC(=O)Nc1cccc(C(F)(F)F)c1 returned NR3A LBD binder 16, AHR activator inactive, ADAM10 inh inactive, rCAG binder inactive, ADAM17 inh inactive and proKLK7 act inactive.
For FC(F)(F)c1ccccc1CN1CCCc2nc(-c3ccccc3)ccc21 the results were ADAM10 inh inactive, rCAG binder inactive, ADAM17 inh inactive and proKLK7 act inactive.
CC(C)CCNC(=O)Cc1csc(-c2ccccc2)n1 was read as NR3A LBD binder inactive, AHR activator inactive, ADAM10 inh inactive, rCAG binder inactive, ADAM17 inh inactive and proKLK7 act inactive.
`COc1cc(CN(CC(C)C)S(=O)(=O)c2ccccc2Br)cc(OC)c1` gave NR3A LBD binder inactive, ADAM10 inh inactive, rCAG binder inactive, ADAM17 inh inactive and proKLK7 act inactive.
